Measured values: ChEMBL document CHEMBL4513216, “Probing the Open Global Health Chemical Diversity Library for Multistage-Active Starting Points for Next-Generation Antimalarials” (ACS Infect Dis, 2020)
Out of some 69,000 compounds screened, about 8,600 (12%) showed an effect of 50% or more. Shown is part of a subset that was picked to be rich in strong results.

system: Plasmodium berghei; assay: Screen against P. berghei liver stage (PbLuc), transformed with Luciferase, at 10uM; type: functional, HepG2; settings: tested at 10 uM

Going from `COc1cccc(-c2cnc(CNC(C)(C)c3nc(C)cs3)o2)c1` to `COc1cccc(C(C(=O)O)N(C)Cc2ccc(C)o2)c1` (configuration not stated), the INHIBITION rises from -16% to 46.7%.

Going from `CCCn1cc(C(=O)NC(C)c2c(C)nn(CC)c2C)c(C)n1` (configuration not stated) to `CCCNC(=O)c1nn(CC)cc1Cl`, the INHIBITION falls from 43% to 24.2%.

Compared with `CCC(O)CN1CCN(C(=O)c2ccn(-c3ccccc3)n2)CC1` (configuration not stated), `Cc1ccc(C(=O)N2CCN(Cc3ccccc3)CC2)n1C` is higher in INHIBITION: 2.3% for the first, 27.6% for the second.

First: CN(Cc1ncnn1C1Cc2ccccc2C1)C1CCS(=O)(=O)C1 (configuration not stated)
Second: CN(Cc1nnnn1C1CC1)CC1COc2ccccc2O1 (configuration not stated)
The INHIBITION of the first is higher: 25.4% for the first, 17.5% for the second.

First: O=C(NCc1cccnc1)c1nc2c(s1)CCCN2C(=O)C1CC1
Second: O=C(NCCc1cccnc1)c1nc2c(s1)CCCN2C(=O)C1CC1
The INHIBITION of the first is lower: 27.6% for the first, 35.8% for the second.

First: O=C(NCCc1cccc(F)c1)c1nc2c(s1)CCCN2C(=O)C1CC1
Second: O=C(NCCN1CCOC1=O)c1cc(-c2ccccc2)on1
The INHIBITION of the first is higher: 52.1% for the first, 30.2% for the second.

First: CC(C)C(=O)N1CCC(c2nc3c([nH]2)CCCNC3=O)CC1
Second: CC1CCN(C(=O)C2(Cc3cc(C4CCOC4)no3)CCNCC2)CC1 (configuration not stated)
The INHIBITION of the first is lower: 25.9% for the first, 32.3% for the second.

Going from `COc1ccccc1CN1CC(O)CN(S(=O)(=O)C(C)C)CC1=O` (configuration not stated) to `CN(C)C(=O)CN1C[C@H]2CC[C@@H](C1)N(Cc1ccccc1OCCO)C2`, the INHIBITION rises from 28.3% to 59.7%.

Going from `Cc1cc(C)n(CCCN(C)C(=O)CN2CC3(CCNCC3)OC2=O)n1` to `Cc1cc(CN(C)C(=O)CN2CC3(CCNCC3)OC2=O)n(C)n1`, the INHIBITION rises from 25.8% to 64.8%.

Compared with `Cc1cc(CN(C)C(=O)CN2CC3(CCNCC3)OC2=O)no1`, `CCc1cc(CN(C)C(=O)CN2CC3(CCNCC3)OC2=O)on1` is higher in INHIBITION: -20.7% for the first, 44.2% for the second.

Compared with `Cc1ncsc1CCN(C)C(=O)CN1CC2(CCNCC2)OC1=O`, `Cc1nnsc1CN(C)C(=O)CN1CC2(CCNCC2)OC1=O` is higher in INHIBITION: -5.52% for the first, 51.8% for the second.

Compared with `COc1ccc2c(c1)CCN2Cc1nc2c(cnn2C)c(=O)[nH]1`, `COc1ccc(CN2CCN(C(=O)c3ccc(C)n3C)CC2)cc1` is higher in INHIBITION: 33.8% for the first, 46.2% for the second.

First: CS(=O)(=O)NCCCNC(=O)NCc1ccccc1
Second: CS(=O)(=O)NCC(=O)NC1CCCN(c2ccccn2)C1 (configuration not stated)
The INHIBITION of the first is lower: -40.2% for the first, 7.605% for the second.

First: CC(=O)N1CC(=O)N(c2cnn(C)c2)CC12CCN(CC1CC1)C2 (configuration not stated)
Second: O=C(c1cnc(O)cn1)N1CCC(CN2CCOCC2)CC1
The INHIBITION of the first is higher: 30.1% for the first, -30.3% for the second.

Going from `Cc1ccn(CCNC(=O)C2CCN(S(=O)(=O)c3ccc(F)cc3)C2)n1` (configuration not stated) to `NC(=O)C1CCN(C(=O)c2ccn(-c3ccc(F)cc3)n2)CC1`, the INHIBITION falls from 3.91% to -66.9%.

First: Cn1cc([C@@H]2CN(S(=O)(=O)c3cccnc3)C[C@H]2N)c2ccncc21
Second: Cc1ccnc(C2CN(Cc3ccc(-c4ccccc4C(=O)O)o3)C2)n1
The INHIBITION of the first is lower: -30.435% for the first, 14.35% for the second.

Compared with `CN(C)c1cc2c(nn1)CCN(C(=O)C1CCCc3ccccc31)C2` (configuration not stated), `CC1CCN(S(=O)(=O)N2Cc3ccccc3C[C@H]2C(N)=O)CC1` is higher in INHIBITION: 5.03% for the first, 43.2% for the second.

Going from `CC(C)c1ccc(CC(=O)N2CCCC3(CN(C)C(=O)O3)C2)cc1` (configuration not stated) to `CCOc1ccc(CN2CCN(C(=O)c3ccc(C)n3C)CC2)cc1`, the INHIBITION rises from 24.3% to 74.8%.

Compared with `CCn1ncnc1C(C)Nc1cc(C2CCNCC2)nc(C)n1` (configuration not stated), `Cc1noc(C)c1-c1ccnc(C2CCNCC2)c1` is higher in INHIBITION: -63.5% for the first, 67.7% for the second.

First: CN(CC1(C)COC1)C(=O)c1cc(-c2ccn(C)n2)nc2ccccc12
Second: Cc1ccccc1C(C(=O)N(C)CCc1cnn(C)c1)N(C)C (configuration not stated)
The INHIBITION of the first is lower: 18.2545% for the first, 31.7% for the second.

First: Cc1noc(C)c1-c1cc(C2CCNCC2)ccn1
Second: Cc1noc(C)c1-c1ccnc(C2CCN(C3CCOCC3)CC2)c1
The INHIBITION of the first is lower: 20.8% for the first, 24.4% for the second.

Compared with `CSCC[C@@H]1CN2CCC[C@H]2CN1Cc1coc2ccc(C)cc2c1=O`, `CN(C)C(=O)CN1C[C@H]2CC[C@@H](C1)N(Cc1cc(F)ccc1F)C2` is lower in INHIBITION: 40.09% for the first, 0.139% for the second.

Compared with `Cc1ccc(CN2CC(C(=O)N3CCCC3)C3(CCOCC3)C2)s1` (configuration not stated), `Cc1ccc(CN2CCn3c(CN4CCN(C)CC4)cnc3C2C)s1` (configuration not stated) is higher in INHIBITION: -11.1% for the first, 24.3% for the second.

Compared with `O=C([C@H]1CCS(=O)(=O)[C@@H]2CN(CCc3ccccc3)C[C@H]12)N1CCCC1`, `NC(=O)[C@@H]1Cc2ccccc2CN1S(=O)(=O)N1CCCCCC1` is lower in INHIBITION: 39.3% for the first, 32% for the second.

Compared with `Cc1csc(CN2CC(CO)Oc3ccccc32)n1` (configuration not stated), `Cc1nc(CN2CC(CO)Oc3ccccc32)sc1C` (configuration not stated) is lower in INHIBITION: 24.3% for the first, -10.3% for the second.

Going from `Cc1cc(N(C)CC2COc3ccccc3O2)nc(N)n1` (configuration not stated) to `Cc1cc(N(C)CC2COc3ccccc3O2)nc(C)n1` (configuration not stated), the INHIBITION rises from 80.1% to 83.5%.

Compared with `CN(CC1COc2ccccc2O1)C(=O)NCCCn1cccn1` (configuration not stated), `CCCn1nnnc1CN(CC)CC1COc2ccccc2O1` (configuration not stated) is higher in INHIBITION: -14.4% for the first, 45.9% for the second.

Going from `CN(Cc1nc(CC2CC2)no1)CC1COc2ccccc2O1` (configuration not stated) to `CCN1CC(CN(C)c2cc(C)nc(N)n2)Oc2ccccc21` (configuration not stated), the INHIBITION rises from 29.6% to 82.4%.

Compared with `Cc1cnc(N2CC[C@@H]3O[C@H](COCc4ccccn4)CC[C@@H]32)nc1`, `CN(C)CC(=O)N1CCO[C@@H]2CC(COCc3ccncc3)C[C@H]21` (some centres not stated) is higher in INHIBITION: 5.44% for the first, 11.3% for the second.

Compared with `CC(C)c1cc(=O)[nH]c(-c2ccccc2CN2CCCCCC2)n1`, `NC(=O)[C@@H]1Cc2ccccc2CN1S(=O)(=O)N1CCCCC1` is higher in INHIBITION: 23.1% for the first, 51% for the second.

First: CCSc1cncc(N2CCC(C(=O)NC(C)C(C)C)CC2)n1 (configuration not stated)
Second: CCSc1ccc(C(=O)N2CC[C@](C)(O)[C@H](C)C2)s1
The INHIBITION of the first is lower: -26.2% for the first, -5.12% for the second.

Going from `CCN(Cc1cccnc1)CC1(C)Cc2c(N)nc(N)nc2O1` (configuration not stated) to `CCC1c2ccsc2CCN1C(=O)NCc1cccnc1OC` (configuration not stated), the INHIBITION rises from 4.57% to 9.383%.

First: O=C(c1cnccn1)N1CCCC2(CCN(c3ncccn3)C2)C1 (configuration not stated)
Second: O=C1COC2(CCN(C(=O)c3ccco3)CC2)CN1Cc1cccnc1
The INHIBITION of the first is lower: 9.63% for the first, 43.2% for the second.

Compared with `COCC(=O)N1CCCCC1c1ccnc(Nc2ncc(C)s2)n1` (configuration not stated), `CNC(=O)[C@@H]1CN(C(=O)COC)C[C@H]1c1ccnc(N2CCCC2)n1` is lower in INHIBITION: 48.4% for the first, 21.7% for the second.

First: CN(C)CCO[C@H]1CN(C(=O)c2cscn2)[C@@H]2COC[C@H]12
Second: CCSc1ccc(C(=O)N2CC[C@](O)(CC)[C@H](O)C2)s1
The INHIBITION of the first is lower: -16.1% for the first, 53.9% for the second.

Compared with `Cc1ccc(OC2(C(=O)O)CCN(C(=O)CCc3ccco3)CC2)cc1`, `CCSc1ccc(C(=O)N2CCC3(CC2)[C@H](O)C[C@@H]3O)s1` is lower in INHIBITION: 31.4% for the first, 16.7% for the second.

Compared with `Cc1noc(C)c1C(=O)N1C[C@@H]2C[C@@H](c3ccncn3)O[C@@H]2C1`, `CCOc1ccc(Cl)c(C(=O)N2CCCC(c3cc(C)[nH]n3)C2)n1` (configuration not stated) is higher in INHIBITION: -10.9% for the first, -4.13% for the second.

Going from `COc1cc(-c2noc(C(CC(C)C)N3CCCCC3=O)n2)ccn1` (configuration not stated) to `COc1ccc(-c2noc(C(CC(C)C)N3CCCCC3=O)n2)cn1` (configuration not stated), the INHIBITION rises from 34.1% to 51.7%.

First: CC(C)CC(c1nc(-c2cnn(C)c2)no1)N1CCCCC1=O (configuration not stated)
Second: Cc1ccsc1C(=O)N1CCCn2c(nc(CN(C)C)cc2=O)C1
The INHIBITION of the first is higher: 38.7% for the first, -10.3% for the second.

First: CC(=O)N1CCC1c1cc(NC2CCOCC2)nc(C)n1 (configuration not stated)
Second: CC1CC(=O)c2cc(C(=O)N3CCOCC3)c(=O)[nH]c2C1 (configuration not stated)
The INHIBITION of the first is lower: 11.65% for the first, 13.9% for the second.

First: Cc1ccc(C(=O)N2CCN(Cc3cccs3)CC2)n1C
Second: Cc1ccc(C(=O)N2CCN(Cc3ccsc3)CC2)n1C
The INHIBITION of the first is higher: 19.4% for the first, 9.32% for the second.

Going from `Cc1ccc(C(=O)N2CCN(Cc3ccc(C#N)cc3)CC2)n1C` to `Cn1ccc(C(=O)Nc2cc(F)ccc2OCC2CCCO2)cc1=O` (configuration not stated), the INHIBITION falls from 54.4% to 15.6%.

Compared with `CC(C)N1CCCC1c1cc(CO)[nH]n1` (configuration not stated), `CC1(C)CN(C(=O)c2cc(F)cc3[nH]cnc23)CCS1` is higher in INHIBITION: 9.585% for the first, 10.2% for the second.

Compared with `CC(C(=O)NCc1ccc2c(c1)OCCO2)n1cncn1` (configuration not stated), `Cc1cccc(C(C(=O)N(C)CCc2cn[nH]c2)N(C)C)c1` (configuration not stated) is lower in INHIBITION: 46.6% for the first, 42.6% for the second.

First: COc1cc(CN2CC[C@@H](N3CCCCCC3)[C@H](O)C2)cc(Cl)c1OC
Second: CN(C)C(=O)CN1C[C@H]2CC[C@@H](C1)N(Cc1cccc(Cl)c1Cl)C2
The INHIBITION of the first is lower: 1.56% for the first, 61.8% for the second.

First: CN(C)C(=O)CN1C[C@H]2CC[C@@H](C1)N(Cc1ccccc1C#N)C2
Second: CN(C)C(=O)CN1C[C@H]2CC[C@@H](C1)N(Cc1ccc(Cl)cc1Cl)C2
The INHIBITION of the first is higher: 41.5% for the first, 19.1% for the second.

First: CN(C)C(=O)N1C[C@H]2CC[C@@H](C1)N(C/C=C/c1ccc(F)cc1)C2
Second: CN(C)C(=O)CN1C[C@H]2CC[C@@H](C1)N(C/C=C/c1ccc(F)cc1)C2
The INHIBITION of the first is lower: -27.7% for the first, 52.5% for the second.

First: CN(C)S(=O)(=O)N1C[C@H]2CC[C@@H](C1)N(C/C=C/c1ccc(F)cc1)C2
Second: CN(C)C(=O)CN1C[C@H]2CC[C@@H](C1)N(Cc1c(F)cccc1Cl)C2
The INHIBITION of the first is higher: 30.7% for the first, 29.8% for the second.

Going from `Cc1nc(COCc2nc3c(o2)CN(C(=O)c2ccc[nH]2)C3)cs1` to `CN(C)[C@@H]1CN(C(=O)c2cc3ccc(F)cc3[nH]2)C[C@H]1O`, the INHIBITION rises from -13.9% to 18.15%.

First: Cc1cc(C)cc(CCC(=O)N(C)CCc2cn[nH]c2)c1
Second: Cc1ccc(C(C(=O)N(C)CCc2cn[nH]c2)N(C)C)cc1 (configuration not stated)
The INHIBITION of the first is lower: -10.2% for the first, 51.1% for the second.

First: CN(CCc1cn[nH]c1)C(=O)C(c1ccc(F)cc1)N(C)C (configuration not stated)
Second: Cc1ccccc1C(C(=O)N(C)CCc1cn[nH]c1)N(C)C (configuration not stated)
The INHIBITION of the first is lower: 43.7% for the first, 54.4% for the second.
